HIF-2a inh: blocks HIF-2a reporter activity | 786-0 RCC cells HIF-2a reporter, luciferase luminescence, overnight | inhibition, % at 18.8 µM | hit rate 0.72% among 360,000;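 active means inhibition of the luminescence signal of 40% or more relative to plate controls, in a single-dose primary screen at 18.75 µM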
PPC-1+TRAIL kill: compounds killing PPC-1 cancer cells with TRAIL present (potentiator screen, no TRAIL-free arm); PPC-1 cells + TRAIL, ATPLite viability luminescence; cell killing (% activity), % at 4 µM or 5 µM; hit rate 0.41% among 220,000;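 active means cell killing above 50% in the first pass at 4 µM, then a duplicate retest at 5 µM averaging 50% or more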;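 further: plate controls were cells with TRAIL plus DMSO for no effect and medium-only wells lacking cells for full effect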
KKLEB cytotox: reduces viability of KKLEB cystic fibrosis airway cells; KKLEB CF airway cells viability, ATPlite luminescence, overnight; active compounds read low; cells stimulated with P. aeruginosa culture filtrate; activity change (cytotoxicity), % at 5 µM; hit rate 0.36% among 360,000;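 active means corrected activity change at or below -50% at 5 µM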
Peg3 prom inh: inhibitors of Peg3 promoter. HeLa PEG-Prom luciferase reporter, luminescence, overnight. AID 588405. hit rate 1.7% among 360,000. inhibition, % at 20 µM;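 active means inhibition of at least 50% at 20 µM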
C8 TRAIL sens: caspase-8 TRAIL sensitization; NB7+C8 cells + TRAIL, ATPlite viability luminescence; inhibition (viability loss, TRAIL sensitization), % at 10 µM; hit rate 1% among 360,000; AID 624354;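 active means compounds causing at least 50% loss of cell viability in the single-dose screen, relative to plate controls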
CF NFkB block: inhibitors of cystic fibrosis induced NF-kB. inhibition, % at 5 µM. hit rate 0.86% among 360,000. KKLEB NF-kB-GFP reporter, PAF-induced, GFP fluorescence overnight;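 active means at least 50% inhibition at 5 µM, scaled per plate between neutral and stimulator controls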;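 further: PAF is a Pseudomonas aeruginosa culture filtrate used as stimulus; plate controls were PAF-stimulated DMSO wells for no effect and unstimulated DMSO wells for full effect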
* marks the source's active call; other numbers are inactive results; · = no result given. Shown are actives, neighbours in structure and some others; about 3.1% of the full set was active somewhere.

SMILES	HIF-2a inh	PPC-1+TRAIL kill	KKLEB cytotox	Peg3 prom inh	C8 TRAIL sens	CF NFkB block
CS(=O)(=O)N(CC(=O)N1CCCC1)C1CCCCC1	12	·	2	4	1	5
Cc1csc(CN(C)C(=O)CC2C(=O)NCCN2Cc2ccc(Cl)c(F)c2)n1 (stereo not drawn)	7	·	5	-8	-11	-22
Cc1ccc(C(=O)Nc2ncc(C)s2)s1	-84	·	-22	-94	78*	-7
Cn1c(-c2ccccc2)c(C(=O)CCl)c2ccccc21	28	21	-86*	55*	92*	98*
S=C1Nc2ccccc2CS1	12	·	-1	5	-11	-15
Cc1ccc(NC(=O)CSc2nnc(-c3ccc(S(=O)(=O)N4CCCC4)cc3)o2)cc1C	6	2	4	60*	4	-4
O=C(c1ccncc1)N(Cc1cc2ccccc2[nH]c1=O)C1CCCCC1	29	12	4	27	76*	-7
O=[N+]([O-])c1ccc(-c2c(O)c3ccccc3c3nc4ccccc4nc23)cc1	-3	12	-9	52*	26	42
O=[N+]([O-])c1ccccc1CNCCCCCO	1	·	-5	-17	2	-38
C=CCOc1cccc(/C=C2\C(=O)N(Cc3ccc(C)cc3)C(C)=C2C(=O)OC)c1	63*	10	3	42	3	-5
O=C(COC(=O)Cc1ccc(S(=O)(=O)N2CCOCC2)s1)Nc1ccc(OC(F)F)cc1	-1	·	3	-24	-12	-3
COC(=O)C(Sc1ccc(Cl)cc1)C1SC(=S)N(Cc2ccccc2)C1=O (stereo not drawn)	-6	·	-11	10	26	58*
COc1ccc(N2CCN(CCNC(=O)c3ccc4nc5ccccc5c(=O)n4c3)CC2)cc1	0	·	-15	10	0	2
O=C(CNS(=O)(=O)c1c(F)cccc1F)NC1CCCc2ccccc21 (stereo not drawn)	8	·	6	6	-14	8
CCN1/C(=C/C=C/c2oc3ccc(-c4ccccc4)cc3[n+]2CC)Oc2ccc(-c3ccccc3)cc21	86*	57*	-20	84*	79*	-412
CSCCC(NC(=O)c1ccc(Cl)c([N+](=O)[O-])c1)C(=O)N1CCN(C/C=C/c2ccccc2)CC1 (stereo not drawn)	15	·	2	11	65*	-6
CCC(C)c1ccccc1NC(=O)C(C)OC(=O)c1ccco1 (stereo not drawn)	18	·	7	10	-6	2
Cc1ccc2[nH]cc(C(=O)CN3CCN(C)CC3)c2c1	2	-13	3	5	14	-1
O=C(Nc1ccc2c(c1)OCO2)c1csc(COCCO)n1	-84	·	-16	-60	-5	16
CCOC(=O)c1sc(NC(=O)Nc2ccccc2F)nc1C	-6	54*	-35	-28	77*	11
COc1cc(/C=C/C(=O)OCC(=O)N2c3ccccc3NC(=O)C2(C)C)cc(OC)c1OC	-13	·	-19	65*	3	15
N#C/C(C(=O)N1CCCCC1)=C1\Nc2ccccc2S1	-226	11	6	-199	13	-6
CC1=CC(=O)CC(C)(C)C1(O)/C=C/C(C)=C/C(=O)O (stereo not drawn)	6	2	4	8	-8	-1
C=CCn1c2ccccc2c2nnc(SCCCn3c(=O)[nH]c4ccccc43)nc21	28	14	-2	65*	17	-7
NCCNc1ccc([N+](=O)[O-])c(Sc2nc3ccccc3[nH]2)c1	27	13	8	22	-12	6
SMILES	HIF-2a inh	PPC-1+TRAIL kill	KKLEB cytotox	Peg3 prom inh	C8 TRAIL sens	CF NFkB block
C=CCOC(=O)c1sc(NC(=O)c2ccco2)nc1C	-219	48	-4	-213	50*	2
CN(C)CCNCCCNc1c2ccccc2nc2cccc([N+](=O)[O-])c12	-17	·	-16	98*	61*	-75
COc1ccc(C)cc1S(=O)(=O)N(C)CC(=O)N1CCCCCC1	7	7	6	75*	-8	-7
CN(C)CCC1(C2=CCCC2)CC/C(=C/c2ccc(Cl)cc2)C1=O (stereo not drawn)	-12	·	10	95*	29	-11
O=C(O)c1ccc(S(=O)(=O)/N=C2\C=C(Nc3ccccc3F)C(=O)c3ccccc32)cc1	-14	·	-70*	104*	50	102*
CC(C)NC(=O)c1onc(CSc2ccc(F)cc2)c1C(=O)NC(C)C	8	·	-17	-1	-6	17
CN1CCN(S(=O)(=O)c2ccc(C(F)(F)F)cc2)C(c2ccccc2)C1 (stereo not drawn)	13	·	-38	5	-7	10
CC(O)(c1ccc(F)c(F)c1)c1nc(-c2ccc(S(C)(=O)=O)cc2)cs1 (stereo not drawn)	12	·	19	23	4	-28
CCOC(=O)CSC1=NC(=O)/C(=C\c2ccc(OC(C)=O)cc2)S1	19	10	1	53*	3	0
O=C1c2ccccc2C(=O)c2c1cccc2-n1nnc2ccccc21	5	30	-14	4	17	-10
OCCN1CCN(CC/C=C2/c3ccccc3Sc3ccc(Cl)cc32)CC1	-17	·	-3	87*	20	18
CNC(=O)COc1coc(CN2CCN(c3cccc(Cl)c3)CC2)cc1=O	0	·	-9	-2	-10	41
c1ccc([C@H]2CNCCN2CCc2cccc3ccccc23)cc1	1	·	-14	86*	1	32
COc1ccc(CN(C)C(=O)CCl)cc1	1	9	-11	12	13	3
C[C@H]1CN([C@@H](C)CO)C(=O)c2cccc(NC(=O)Nc3ccc(C(F)(F)F)cc3)c2O[C@@H]1CN(C)Cc1ccc(Cl)c(Cl)c1	-36	·	-48	97*	26	68*
O=c1ccc2c([nH]1)CCCCCCCCCC2	30	·	5	54*	7	-3
COc1ccc(CC(N)c2csc(NC(=O)Nc3ccc(F)cc3)n2)cc1 (stereo not drawn)	10	·	5	55*	-15	-10
Cn1c(N)c(C(=O)COC(=O)Cc2ccc(Cl)c(Cl)c2)c(=O)n(C)c1=O	7	·	7	4	14	-31
Cc1cc(N)n(-c2ccc([N+](=O)[O-])cc2)n1	-4	14	1	-1	-3	5
COc1ccc(/C=N/Nc2nc3ccccc3c(=O)n2-c2ccccc2)cc1OC	-181	27	-7	-116	53*	5
Clc1ccc(CSc2ccc(-c3ccco3)nn2)cc1	-201	8	-11	-147	9	1
CCC(=O)c1ccccc1OCCCCn1cncn1	15	·	-6	17	-4	6
CC(=O)N/N=c1\sc2ccccc2n1C	0	23	0	2	0	-4
Oc1c(N=Nc2ccc(F)cc2)ccc2ccccc12	-135	·	-23	-177	53*	3
Cc1ncoc1C(=O)Nc1ccc2c(c1)OCCO2	-32	6	-5	-70	8	4
Cc1ccc2nc(-c3ccccc3)nn2c1	20	·	-10	43	76*	-17

High-throughput results from PubChem BioAssay.
